# In PubChem BioAssay (Tox21):
# Values without a mark were called inactive. Records with an inconclusive call do not appear. Where a call stands in place of a potency, no number is given. Calls of active or inactive are those of the source. Unless noted, the call rests on the fitted dose curve; in most records, active means well fitted curve in the direction sought with a large enough effect in the repeat runs; inconclusive means weak or mixed curves; inactive means no such curve, though single readings can be large; an effect the other way counts as inactive or inconclusive.
# Key:
# [1] = qHTS RealTime-Glo MT Cell Viability Assay in HepG2 cells - 16 hour (AID 1224885); further: nearly all actives have a fitted effect of over 50% in size; further: potency means the concentration at half of the fitted maximal effect
# Procedure, shortened: (§1)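 Real-time, nonlytic viability: 600 HepG2 cells/well mixed with NanoLuc enzyme plus prosubstrate; 5 h settle, compound (DMSO) added by pintool; luminescence monitored over 40 h at 37 C.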
# [2] = qHTS RealTime-Glo MT Cell Viability Assay in HEK293 cells - 24 hour (AID 1224886); further: potency means the concentration at half of the fitted maximal effect; nearly all actives have a fitted effect of over 50% in size
# Procedure, shortened: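 Cells + reagent dispensed (600 cells/well, HEK293) → 5 h at 37 C/5% CO2 → 23 nL compound in DMSO pinned → 40 h at 37 C → luminescence read at 0, 8, 16, 24, 32, 40 h.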
# [3] = qHTS RealTime-Glo MT Cell Viability Assay in HEK293 cells - 8 hour (AID 1224887); further: nearly all actives have a fitted effect of over 50% in size; further: potency means the concentration at half of the fitted maximal effect
# Procedure, shortened: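 Tox21 screen in HEK293 using RealTime-Glo MT chemistry, with cells and reagent co-dispensed. Luminescence proportional to viable cell number was captured at intervals during 40 h compound exposure at 37 C.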
# [4] = A CellTox Green Cytotoxicity Assay to monitor cytotoxicity in HEK293 cells - 16 hour (AID 1224888); further: nearly all actives have a fitted effect of over 35% in size; further: potency means the concentration at half of the fitted maximal effect
# Procedure, shortened: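 Seeding of HEK293 cells together with cytotoxicity dye preceded a 5 h incubation at 37 C/5% CO2. Test compounds in DMSO were then added and fluorescence monitored across 40 h.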
# [5] = qHTS RealTime-Glo MT Cell Viability Assay in HepG2 cells - 0 hour (AID 1224889); further: nearly all actives have a fitted effect of over 50% in size; further: potency means the concentration at half of the fitted maximal effect
# Procedure, shortened: as §1
# [6] = A CellTox Green Cytotoxicity Assay to monitor cytotoxicity in HepG2 cells - 8 hour (AID 1224890); further: nearly all actives have a fitted effect of over 45% in size
# Procedure, shortened: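 Nonlytic assay: viable cells exclude the dye, so fluorescence scales with cell death. HepG2 at 600 cells/well, compounds added after 5 h, signal read across 40 h.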
# [7] = qHTS assay to identify small molecule HDAC inhibitors (AID 1259364);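 further: wild-type HCT-116 cells with endogenous class I/II HDAC activity; top concentration of the series differs between compounds; nearly all actives have a fitted effect of over 45% in size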
# Procedure, shortened: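 Relative class I and II HDAC activity is taken from the luminogenic signal in HCT-116 cells, with compound exposure 2 hr and reagent development 30 min at room temperature.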
# [8] = qHTS assay to identify small molecule HDAC inhibitors - cell viability counter screen (AID 1259365)
# Procedure, shortened: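 Following a 2hr exposure of overnight-plated wild-type HCT-116 cells to DMSO-delivered compounds, CellTiter-Glo was added and luminescence recorded after 30min at room temperature.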
# [9] = qHTS assay to identify small molecule agonists of the sonic hedgehog signaling (Shh) pathway (AID 1259368; calls by dose curve;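 further: NIH/3T3-derived 3T3Gli1-Luc cells carrying a stable Gli1-driven firefly luciferase reporter; series mostly up to about 92 µM; nearly all actives have a fitted effect of over 15% in size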)
# Procedure, shortened: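 Mouse fibroblast (NIH/3T3) reporter cells with stably integrated Gli1-Luc were treated 24 hr with compound; firefly luciferase luminescence served as the read-out.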
# [10] = qHTS assay to identify small molecule antagonists of the sonic hedgehog signaling (Shh) pathway (AID 1259369; calls by dose curve; further: potency means the concentration at half of the fitted maximal effect; nearly all actives have a fitted effect of over 45% in size)
# Procedure, shortened: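 Conditioned medium drives Shh signalling in 3T3Gli1-Luc cells; compounds in DMSO co-applied, 24hr at 37 C, then luciferase luminescence.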
# [11] = target: Androgen receptor (Homo sapiens) (UniProt P10275); assay: qHTS assay to identify small molecule antagonists of the androgen receptor (AR) signaling pathway using the MDA cell line in the presence of 0.5 nM R1881 (AID 1259243); further: nearly all actives have a fitted effect of over 50% in size; further: potency means the concentration at half of the fitted maximal effect
# Procedure, shortened: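 We exposed MDA-kb2 cells to compounds under 0.5 nM R1881 stimulation for 16 hr at 37C and quantified MMTV-driven luciferase by luminescence.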
# [12] = target: Estrogen receptor (Homo sapiens) (UniProt P03372); assay: qHTS assay to identify small molecule antagonists of the estrogen receptor alpha (ER-alpha) signaling pathway using the BG1 cell line in the presence of 0.1 nM 17-beta-estradiol (AID 1259244); further: nearly all actives have a fitted effect of over 50% in size; further: potency means the concentration at half of the fitted maximal effect
# Procedure, shortened: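 VM7Luc4E2; 4xERE-luciferase; 0.1 nM E2 final; 22 h co-incubation, 37C; ONE-Glo luminescence after 30 min at room temperature.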
# [13] = qHTS assay to identify small molecule phospholipidosis (PLD) inducers (AID 1259344; active means well fitted curve in the direction sought with a large enough effect; an effect the other way counts as inactive or inconclusive)
# Procedure, shortened: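 Phospholipidosis is scored by imaging LipidTOX-stained pits in HepG2 cells exposed to compound for 24 h at 37 C; pit counts and integrated intensities per well and per cell serve as outputs.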
# [14] = qHTS assay to identify small molecule agonists of the sonic hedgehog signaling (Shh) pathway - cell viability counter screen (AID 1259366); further: nearly all actives have a fitted effect of over 50% in size; further: potency means the concentration at half of the fitted maximal effect
# Procedure, shortened: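 After a 4hr attachment at 37C, NIH/3T3 cells bearing an integrated Gli1-driven luciferase reporter were dosed with compounds. Treatment lasted 24hr, with the final hour including CellTiter-Fluor for a fluorescence viability measurement.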
# [15] = qHTS assay to identify small molecule antagonists of the androgen receptor (AR) signaling pathway using the MDA cell line in the presence of 0.5 nM R1881 - cell viability counter screen (AID 1259242); further: nearly all actives have a fitted effect of over 45% in size; further: potency means the concentration at half of the fitted maximal effect
# Procedure, shortened: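 R1881 at 0.5 nM final stimulated MDA-kb2 cells during 16 hr compound treatment at 37C. Cytotoxicity read: CellTiter-Fluor fluorescence after 30 min.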
# [16] = qHTS assay to identify small molecule agonists of the androgen receptor (AR) signaling pathway in the presence of an antagonist - cell viability counter screen (AID 1259379); further: nearly all actives have a fitted effect of over 25% in size; further: potency means the concentration at half of the fitted maximal effect
# Procedure, shortened: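 A CellTiter-Fluor read-out measured viability of MDA-kb2 reporter cells (MMTV promoter with AR and GR response elements). Treatment: nilutamide 3.0uM final with compounds at 15 concentrations, 16 hr, 37C, 0% CO2.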
# [17] = qHTS assay to identify small molecule antagonists of the estrogen receptor alpha (ER-alpha) signaling pathway using the BG1 cell line in the presence of 0.1 nM 17-beta-estradiol - cell viability counter screen (AID 1259241); further: nearly all actives have a fitted effect of over 40% in size
# Procedure, shortened: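 Measures cytotoxicity alongside the ER-alpha antagonist readout: VM7Luc4E2 cells, charcoal-stripped serum, 0.1 nM 17beta-estradiol final, 22 hr compound incubation at 37C, CellTiter-Fluor fluorescence.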
# [18] = qHTS assay to identify small molecule antagonists of the sonic hedgehog signaling (Shh) pathway - cell viability counter screen (AID 1259367); further: nearly all actives have a fitted effect of over 55% in size; further: potency means the concentration at half of the fitted maximal effect
# Procedure, shortened: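 Cells: 3T3 Gli1-Luc, 2,000/well, 4 hr pre-incubation. Compounds in DMSO, then conditioned medium. Incubation 24 hr, 37C, 5% CO2. CellTiter-Fluor at 23 hr, 1 hr, fluorescence.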
# [19] = target: Estrogen receptor beta (Homo sapiens) (UniProt Q92731); assay: qHTS assay to identify small molecule antagonists of the estrogen receptor beta (ER-beta) signaling pathway (AID 1259378; active means well fitted inhibition curve with a large enough effect in the signal ratio in the repeat runs, not every such curve was filed as active; the % refers to the signal ratio; further: potency means the concentration at half of the fitted maximal effect)
# Procedure, shortened: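 Antagonist mode: compounds added to beta-lactamase reporter HEK293T ER-beta-UAS cells stimulated with E2 (1nM final), 16 hr at 37C. LiveBLAzer B/G FRET substrate, 2 hours room temperature, fluorescence read-out.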
# [20] = target: Estrogen receptor beta (Homo sapiens) (UniProt Q92731); assay: qHTS assay to identify small molecule agonists of the estrogen receptor beta (ER-beta) signaling pathway (AID 1259377; active means well fitted activation curve with a large enough effect in the signal ratio in the repeat runs, not every such curve was filed as active; the % refers to the signal ratio)
# Procedure, shortened: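 In HEK293T cells bearing a UAS-beta-lactamase reporter under ER-beta control, DMSO-delivered compounds were incubated for 16 hr at 37C. Activity was detected as fluorescence 2 hours after LiveBLAzer B/G FRET substrate addition.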
# Sequence of Androgen receptor (Homo sapiens) (P10275 whole entry, looked up): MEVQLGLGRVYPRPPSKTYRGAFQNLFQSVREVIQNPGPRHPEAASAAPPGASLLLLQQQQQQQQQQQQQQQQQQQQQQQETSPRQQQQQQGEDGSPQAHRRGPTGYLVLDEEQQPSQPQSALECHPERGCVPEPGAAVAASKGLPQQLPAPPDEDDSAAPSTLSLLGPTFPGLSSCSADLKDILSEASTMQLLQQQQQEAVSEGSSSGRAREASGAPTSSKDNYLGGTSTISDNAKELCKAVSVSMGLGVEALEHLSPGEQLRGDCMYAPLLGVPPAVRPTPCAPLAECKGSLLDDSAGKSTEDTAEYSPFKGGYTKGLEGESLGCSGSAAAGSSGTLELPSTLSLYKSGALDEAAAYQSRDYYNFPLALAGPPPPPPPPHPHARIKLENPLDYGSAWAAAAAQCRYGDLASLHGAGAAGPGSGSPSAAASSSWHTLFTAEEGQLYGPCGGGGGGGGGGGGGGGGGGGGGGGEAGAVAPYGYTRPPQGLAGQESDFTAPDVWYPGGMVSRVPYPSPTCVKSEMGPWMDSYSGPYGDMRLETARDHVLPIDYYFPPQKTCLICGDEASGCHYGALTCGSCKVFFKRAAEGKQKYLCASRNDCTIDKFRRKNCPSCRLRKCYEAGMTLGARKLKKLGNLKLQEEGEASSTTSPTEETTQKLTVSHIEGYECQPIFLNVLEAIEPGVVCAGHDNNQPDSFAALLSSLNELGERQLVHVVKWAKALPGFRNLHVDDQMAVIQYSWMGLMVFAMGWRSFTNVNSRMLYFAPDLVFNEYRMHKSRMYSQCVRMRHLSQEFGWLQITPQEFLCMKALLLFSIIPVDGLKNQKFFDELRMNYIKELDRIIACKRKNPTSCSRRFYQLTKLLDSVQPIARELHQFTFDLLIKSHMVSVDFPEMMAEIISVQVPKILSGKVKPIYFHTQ
# Sequence of Estrogen receptor beta (Homo sapiens) (Q92731 whole entry, looked up): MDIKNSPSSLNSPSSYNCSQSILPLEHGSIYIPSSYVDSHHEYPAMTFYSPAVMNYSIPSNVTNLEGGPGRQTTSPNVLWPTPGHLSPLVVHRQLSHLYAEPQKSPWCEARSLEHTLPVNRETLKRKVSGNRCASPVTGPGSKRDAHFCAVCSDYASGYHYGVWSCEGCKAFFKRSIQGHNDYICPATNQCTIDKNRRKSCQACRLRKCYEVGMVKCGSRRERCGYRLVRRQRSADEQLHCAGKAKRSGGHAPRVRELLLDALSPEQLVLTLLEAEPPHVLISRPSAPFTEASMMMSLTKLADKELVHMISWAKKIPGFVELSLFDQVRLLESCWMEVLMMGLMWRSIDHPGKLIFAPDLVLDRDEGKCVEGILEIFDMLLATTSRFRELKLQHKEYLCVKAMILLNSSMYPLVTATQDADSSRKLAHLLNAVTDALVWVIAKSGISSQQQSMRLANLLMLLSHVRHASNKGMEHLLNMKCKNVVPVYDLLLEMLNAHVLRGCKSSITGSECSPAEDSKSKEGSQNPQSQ
# Sequence of Estrogen receptor (Homo sapiens) (P03372 whole entry, looked up): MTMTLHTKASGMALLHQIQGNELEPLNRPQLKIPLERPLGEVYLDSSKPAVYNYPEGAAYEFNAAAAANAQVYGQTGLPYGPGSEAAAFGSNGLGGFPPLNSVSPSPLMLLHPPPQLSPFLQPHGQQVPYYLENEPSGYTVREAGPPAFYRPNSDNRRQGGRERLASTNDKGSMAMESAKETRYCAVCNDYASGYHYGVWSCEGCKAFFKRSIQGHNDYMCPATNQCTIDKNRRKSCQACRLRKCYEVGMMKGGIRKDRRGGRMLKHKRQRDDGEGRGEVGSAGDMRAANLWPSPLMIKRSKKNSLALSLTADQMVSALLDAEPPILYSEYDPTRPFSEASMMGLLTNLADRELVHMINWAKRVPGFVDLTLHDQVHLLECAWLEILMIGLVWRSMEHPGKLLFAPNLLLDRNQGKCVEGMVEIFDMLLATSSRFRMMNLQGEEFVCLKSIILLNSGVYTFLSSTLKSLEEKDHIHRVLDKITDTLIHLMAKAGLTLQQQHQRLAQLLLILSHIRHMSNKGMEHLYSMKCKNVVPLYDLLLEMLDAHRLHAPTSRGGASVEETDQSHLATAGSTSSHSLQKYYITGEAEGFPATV
smiles,measurement,setting,value
Cc1c(Cl)c(=O)oc2cc(O)ccc12,Potency,[1],inactive
same,Potency,[2],49 µM (active)
same,Potency,[3],43.6 µM (active)
same,Potency,[4],inactive
same,Potency,[5],inactive
same,Potency,[6],inactive
same,Potency,[7],inactive
same,Potency,[8],inactive
same,Potency,[9],inactive
same,Potency,[10],34.4 µM (active)
CCCC(=O)c1cc(O)c(O)cc1O,Potency,[1],inactive
same,Potency,[3],inactive
same,Potency,[4],inactive
same,Potency,[5],inactive
same,Potency,[6],inactive
same,Potency,[11],inactive
same,Potency,[12],inactive
same,PLD induction,[13],-3.64% [at 3.15 µM]
same,Potency,[7],inactive
same,Potency,[8],inactive
same,Potency,[14],54.5 µM (active)
same,Potency,[9],inactive
same,Potency,[10],27.3 µM (active)
c1ccc(C[P+](c2ccccc2)(c2ccccc2)c2ccccc2)cc1,Potency,[1],inactive
same,Potency,[2],1.74 µM (active)
same,Potency,[4],inactive
same,Potency,[5],inactive
same,Potency,[6],inactive
same,Potency,[15],10.9 µM (active)
same,Potency,[12],1.22 µM (active)
same,Potency,[7],inactive
same,Potency,[8],inactive
same,Potency,[9],inactive
same,Potency,[10],5.45 µM (active)
same,Potency,[16],2.73 µM (active)
CCNc1nc(NC(C)(C)C)nc(OC)n1,Potency,[1],inactive
same,Potency,[3],inactive
same,Potency,[4],inactive
same,Potency,[5],inactive
same,Potency,[6],inactive
same,Potency,[17],inactive
same,Potency,[15],inactive
same,Potency,[12],inactive
same,Potency,[7],inactive
same,Potency,[8],inactive
same,Potency,[14],inactive
same,Potency,[18],inactive
same,Potency,[9],inactive
same,Potency,[19],inactive
same,Potency,[16],inactive
Cc1ccc(S(=O)(=O)C(I)I)cc1,Potency,[1],11 µM (active)
same,Potency,[2],12.3 µM (active)
same,Potency,[3],24.5 µM (active)
same,Potency,[4],43.6 µM (active)
same,Potency,[5],12.3 µM (active)
same,Potency,[15],48.6 µM (active)
same,Potency,[11],15.4 µM (active)
same,Potency,[12],13.7 µM (active)
same,Potency,[8],inactive
same,Potency,[14],6.11 µM (active)
same,Potency,[18],7.7 µM (active)
same,Potency,[9],inactive
same,Potency,[10],1.22 µM (active)
same,Potency,[16],68.6 µM (active)
O=[N+]([O-])c1ccc(O)c2ncccc12,Potency,[1],inactive
same,Potency,[3],inactive
same,Potency,[4],inactive
same,Potency,[5],inactive
same,Potency,[15],9.44 µM (active)
same,Potency,[13],inactive
same,Potency,[7],inactive
same,Potency,[8],inactive
same,Potency,[14],1.88 µM (active)
same,Potency,[9],inactive
same,Potency,[10],0.531 µM (active)
same,outcome,[20],inactive
same,Potency,[19],5.96 µM (active)
same,Potency,[16],11.9 µM (active)
C=CC(=O)OCC(Br)CBr (configuration not stated),Potency,[1],inactive
same,Potency,[3],inactive
same,Potency,[4],inactive
same,Potency,[5],inactive
same,Potency,[6],inactive
same,Potency,[17],inactive
same,Potency,[15],inactive
same,Potency,[11],inactive
same,Potency,[12],inactive
same,Potency,[8],inactive
same,Potency,[14],inactive
same,Potency,[18],inactive
same,Potency,[9],inactive
same,Potency,[19],inactive
